Most compounds without a hit are left out; they make up all but 6.9% or so of the library.
Vif-APOBEC3F blk: inhibitors of Vif-A3F interaction. HeLa A3F-eYFP + Vif (tagged APOBEC3F with the HIV-1 protein that degrades it), YFP fluorescence increase. Potency, µM (doses to about 46.1 µM). AID 602313. 0.2% of 390,000 active; also: nearly all actives have a fitted effect of over 65% in size
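HeLa cells stably expressing Vif plus C-terminally eYFP-tagged A3F were seeded, incubated overnight at 37 deg C, dosed with compound, incubated overnight again at 37 deg C. Yellow fluorescence (Ex 488/Em 500-530) reported blocked Vif-mediated A3F-eYFP degradation.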
Giardia killer: Giardia lamblia killing | activity change, % at 7.66 µM, hits read low | 0.15% of 340,000 active | Giardia lamblia trophozoite viability; in the data active = activity change below about -80%; inconclusive = between about -30% and that limit;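 also: parasites exposed to compound for two days anaerobically before the ATP read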
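Trophozoite viability was measured as ATP-dependent luminescence, read 15-30 min after reagent addition. Before that, parasites at 100 cells/well were exposed to compounds for 48 h, anaerobically, at 37 deg C.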
MCF10A rerep: inducers of DNA re-replication in MCF 10A breast cells; 2.9% of 350,000 active; MCF 10A DNA re-replication, Hoechst nuclear intensity, 48 h; AID 624296; Potency, µM (doses to about 46.1 µM), hits mostly activators; also: nearly all actives have a fitted effect of over 50% in size
SW480 rereplic: induces DNA re-replication in SW480 colon adenocarcinoma cells; SW480 DNA re-replication, Hoechst DNA content imaging, 48 h; 1.8% of 340,000 active; Potency, µM (titrated, usually from 46.1 µM), usual class: activators; also: nearly all actives have a fitted effect of over 55% in size
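Image-based read-out: total Hoechst fluorescence of nuclei (405 nm excitation, 500-530 nm emission), with hits raising the fraction of high-intensity nuclei. SW480 colon cells incubated 48 hr with compounds at 37 C.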
Vif-A3G inh: blocks the Vif interaction with human APOBEC3G | Q9HC16 | 0.076% of 410,000 active | Potency, µM (highest dose often 46.1 µM), usual class: inhibitors | HeLa A3G-eYFP + Vif (tagged APOBEC3G with the HIV-1 protein that degrades it), YFP fluorescence, overnight | AID 602310; also: nearly all actives have a fitted effect of over 60% in size
Target sequence (Q9HC16 whole entry, looked up): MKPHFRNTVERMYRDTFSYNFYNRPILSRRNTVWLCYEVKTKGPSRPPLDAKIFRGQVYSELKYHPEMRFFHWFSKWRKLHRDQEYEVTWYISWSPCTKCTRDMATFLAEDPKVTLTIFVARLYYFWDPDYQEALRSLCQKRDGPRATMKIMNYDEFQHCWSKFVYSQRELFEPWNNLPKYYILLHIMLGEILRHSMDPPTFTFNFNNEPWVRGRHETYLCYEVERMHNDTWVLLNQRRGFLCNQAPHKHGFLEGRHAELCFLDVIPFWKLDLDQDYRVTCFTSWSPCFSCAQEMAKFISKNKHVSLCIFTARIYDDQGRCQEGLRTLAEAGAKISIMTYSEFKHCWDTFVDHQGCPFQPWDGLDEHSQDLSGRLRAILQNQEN
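HeLa cells stably expressing Vif and C-terminally eYFP-tagged A3G, seeded overnight at 37 deg C, then exposed to compound by pintool overnight at 37 deg C. Rise in yellow fluorescence (Ex 488/Em 500-530, Acumen) marks blocked Vif-driven A3G degradation.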
IL-1B inflam inh: inflammasome signaling inhibition, IL-1 beta readout. THP-1 LPS/ATP IL-1B secretion, AlphaLISA, 16 h; stronger effect = lower value. activity change, % at 57.5 µM. 4.7% of 360,000 active. AID 743279; in the data active = activity change below about -50%; inconclusive = mostly about -30% to -49%
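Secreted IL-1B measured by AlphaLISA bead assay after 16 h compound exposure of THP-1 cells; compounds (final up to 57.5 uM) added 1 h before LPS (250 ng/mL) and ATP (1.25 mM) stimulation; lower signal means less secretion.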
Each line names hits and unclear results; the compound was inactive in the other large screens. Unless noted, calls follow the shape of the dose curve; as a rule, active = well fitted curve in the direction sought with a large enough effect; inconclusive = small, poorly fitted or top-dose-only effect, or another doubt; inactive = no such curve, though single readings can be large; an effect the other way counts as inactive or inconclusive.

C(=N\NC1=Nc2cccc3cccc1c23)/c1cccnc1	MCF10A rerep inconclusive, Vif-A3G inh inconclusive, IL-1B inflam inh -98
CSc1ccc(CCNC(=O)c2csc3c2CCCCC3)cc1	none (no result: Giardia killer, MCF10A rerep, SW480 rereplic, IL-1B inflam inh)
S=c1[nH]nc(-c2ccc(Cl)cc2)n1/N=C/c1cccs1	SW480 rereplic 9.2µM (no result: IL-1B inflam inh)
CCOCCCNC(=O)C(c1ccc(C)cc1)N(Cc1ccc2c(c1)OCO2)C(=O)c1ccccc1O (configuration not stated)	none (no result: Giardia killer, MCF10A rerep, SW480 rereplic, IL-1B inflam inh)
N#CC(c1ccc(Cl)cc1)c1ccc2c(C(F)(F)F)cc(C(F)(F)F)nc2n1 (configuration not stated)	MCF10A rerep inconclusive, SW480 rereplic inconclusive, IL-1B inflam inh -105
C/C(=N\NC(=O)c1c(Cl)c(C)nn1C)c1ccc(NC(=O)C2CCC2)cc1	MCF10A rerep inconclusive, SW480 rereplic 1.8µM, Vif-A3G inh inconclusive
CN/C=C1\C(=O)C(C)(C)Oc2ccc3ccc(=O)oc3c21	none
O=C1c2ccccc2C(=O)N1CCc1c[nH]c2ccc(O)cc12	SW480 rereplic 3.7µM
CC(C)(C)C(=O)O/N=C(\N)c1ccc([N+](=O)[O-])s1	SW480 rereplic inconclusive
NC(=S)NN=C(c1ccc(F)cc1)C1CC1	IL-1B inflam inh -86
CN1/C(=C\C(=O)Nc2cccc(Cl)c2)C(C)(C)c2ccccc21	MCF10A rerep inconclusive, SW480 rereplic inconclusive, IL-1B inflam inh -72
Fc1cccc(F)c1-n1c(CN2CCOCC2)csc1=S	none
CC[C@]12c3[nH]c4cc(-c5ccco5)ccc4c3CCN1C(=O)[C@@H](CC(=O)NCC13CC4CC(CC(C4)C1)C3)C[C@@H]2C(=O)N1CCN(C(=O)C2CC2)CC1	MCF10A rerep inconclusive, SW480 rereplic inconclusive, IL-1B inflam inh inconclusive
O=CNc1cc(-c2ccc(C(=O)NC3CC3)cc2)cn2c(-c3ccc(F)cc3)cnc12	IL-1B inflam inh -78 (no result: Vif-APOBEC3F blk, Giardia killer, MCF10A rerep, SW480 rereplic)
COc1ccc(CN(C)CC(O)COc2ccc(-c3ccccc3)cc2)cc1OC (configuration not stated)	MCF10A rerep inconclusive, SW480 rereplic inconclusive, IL-1B inflam inh -71
CCCCCc1ccc(C)cc1O	none (no result: Vif-APOBEC3F blk, Giardia killer, Vif-A3G inh, IL-1B inflam inh)
CCNC(=O)C(=O)Nc1ccc2c(c1)N(S(=O)(=O)c1cccs1)CCC2	SW480 rereplic inconclusive
COc1cccc(NC(=O)c2ccc3nc(Cc4ccccc4)oc3c2)c1	none (no result: Giardia killer, MCF10A rerep, SW480 rereplic, IL-1B inflam inh)
Cc1ccc(CNCC(O)(c2ccccc2)c2ccc(Cl)cc2)cc1 (configuration not stated)	SW480 rereplic inconclusive, IL-1B inflam inh -74.6
Cc1ccc(/C=N/c2sc(Cc3ccccc3)c(C)c2C(N)=O)o1	Vif-APOBEC3F blk inconclusive, MCF10A rerep inconclusive, Vif-A3G inh inconclusive
COc1ccccc1NC(=O)CN1C(=O)CCSc2ccccc21	none (no result: Giardia killer, MCF10A rerep, SW480 rereplic, IL-1B inflam inh)
Cc1ccc(C(=O)Nc2ccc(N3CCN(C(=O)c4cccs4)CC3)cc2)c(Cl)c1	MCF10A rerep inconclusive, IL-1B inflam inh -65
OCC1(CCc2ccccc2)CCN(Cc2cc(Cl)ccc2O)CC1	MCF10A rerep inconclusive, IL-1B inflam inh -85
N=C(N)SCc1ccc(Cl)cc1Cl	MCF10A rerep inconclusive, SW480 rereplic inconclusive, IL-1B inflam inh -101
Cc1ccc(OCC(=O)N2CCc3ccccc3C2)c(C)c1	IL-1B inflam inh inconclusive
CNc1cccnc1C=NNC(N)=S	Vif-APOBEC3F blk inconclusive, SW480 rereplic 0.92µM
Cc1ccc(CNCC(O)(c2ccccc2)c2ccccc2)cc1	none
COc1ccc(-n2nc(C(=O)N3CCCCC3)c3c4ccccc4n(C)c3c2=O)cc1Cl	none (no result: Giardia killer, MCF10A rerep, SW480 rereplic, IL-1B inflam inh)
COc1ccccc1C(=O)Nc1cccc(NC(C)=O)c1	none
C=CCN1C(c2cccc(C(F)(F)F)c2)=CS/C1=C(\C#N)c1nnc(N2CCOCC2)n1-c1ccccc1	IL-1B inflam inh inconclusive (no result: Giardia killer, MCF10A rerep, SW480 rereplic)
COc1ccccc1NC(=O)CSC1=Nc2ccccc2N=C(c2ccc(F)cc2)C1	none (no result: Giardia killer, MCF10A rerep, SW480 rereplic, IL-1B inflam inh)
O=C(c1cc(COc2cccc3cnccc23)on1)N1CCCC(CCCO)C1 (configuration not stated)	IL-1B inflam inh inconclusive
CC(=O)Nc1cc(-c2ccc(C(=O)NC3CC3)cc2)cn2c(-c3cccc(C(C)=O)c3)cnc12	Vif-A3G inh inconclusive (no result: Vif-APOBEC3F blk, Giardia killer, MCF10A rerep, SW480 rereplic)
S=C1NC2=C(CCCC2=C2SCCCS2)C(c2ccccc2)N1 (configuration not stated)	none
Cc1ccc(-c2onc(C)c2C)cc1S(=O)(=O)Nc1cccc(Cl)c1C	none (no result: Giardia killer, MCF10A rerep, SW480 rereplic, IL-1B inflam inh)
COc1ccc(C(=O)N2CCn3c2nc2ccccc23)cc1	none
Cc1ccc(-c2nc3ccccc3s2)cc1NC(=S)NC(=O)c1ccccc1	MCF10A rerep 13µM
Cc1ccc(-n2c(-c3ccccc3)n[nH]c2=S)cc1	none
Cc1cc2c(NCCc3ccccc3)ncnc2s1	IL-1B inflam inh -70
Cc1ccc2nc(/C(C#N)=C/c3ccc(-c4ccccc4C(=O)O)o3)[nH]c2c1	Vif-APOBEC3F blk 11µM, Vif-A3G inh inconclusive
Cc1ccc(CCNC(=O)C2CCCN(S(C)(=O)=O)C2)cc1 (configuration not stated)	none
CC1(C)OC(=O)C2(Cc3c(F)cccc3N3CCCC32)C(=O)O1 (configuration not stated)	none (no result: Vif-APOBEC3F blk, MCF10A rerep, SW480 rereplic, IL-1B inflam inh)
CN(CC1CCCN(CCc2ccc(Cl)cc2)C1)C(=O)CC(F)(F)F (configuration not stated)	SW480 rereplic 5.8µM
CCCn1c(SCC(=O)c2ccc3c(c2)OCCO3)n[nH]c1=O	none
CN(C)c1nc(Nc2ccc(F)cc2)nc(Oc2ccc(F)cc2)n1	none
Cc1ccc(N=Nc2c(N)n[nH]c2N)cc1	IL-1B inflam inh -64
Cc1cccc(N(CC(=O)NC(C)c2ccccc2)S(=O)(=O)c2ccccc2)c1C (configuration not stated)	none (no result: Giardia killer, MCF10A rerep, SW480 rereplic, IL-1B inflam inh)
CCCCCn1c(N)c(-c2nc3ccccc3s2)c2c([N+](=O)[O-])nn(CC)c(=O)c21	MCF10A rerep 2.91µM
CCN1CCN(C(=O)Nc2cc(Cl)ccc2OC)CC1	MCF10A rerep 3.7µM
Nc1c2c(nc3sc4c(c13)CCCC4)-c1ccccc1CC2	MCF10A rerep inconclusive, IL-1B inflam inh -88
